# Assay results from PubChem BioAssay.
# The source made the active and inactive calls. Unless noted, the rule behind the calls is not given here.
# Legend:
# [1] = test system: Wnt5a (protein binding on small-molecule microarray); experiment: Wnt5a binders on small-molecule microarray, primary screen, biophysical, 635/667 nm fluorescence (AID 1142); details: 635 nm fluorescence, higher = more signal;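 note: fluorescence read at 667 nm with signal to noise per printed feature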
# [2] = cell viability in Huh7 cells, primary screen, cytotoxicity control for HCV replication inhibitor project, CellTiter-Glo luminescence, basal, 48 h (AID 1143); details: Huh7 HCV replicon, higher = more signal, called active from +8 up or from −8 down;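 note: Huh7 hepatoma cells carrying a hepatitis C replication reporter with no stimulus; test concentration not given here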
# [3] = P. aeruginosa biofilm formation inhibitors, primary screen, PAO1 strain, BacTiter-Glo luminescence, LB-PBS (AID 1144); details: 12 h, higher = more signal
# [4] = CREB reporter modulators without forskolin, primary screen, cell-based, PC12, CRE-LacZ reporter, unstimulated (AID 1145); details: no forskolin, luminescence, 4.5 h, higher = more signal, called active from +8 up or from −8 down
# [5] = CREB reporter modulators under forskolin, primary screen, cell-based, PC12, CRE-LacZ reporter, forskolin-stimulated (AID 1146); details: luminescence, 4.5 h, higher = more signal, called active from +8 up or from −8 down;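 note: PC12 cells with 6xCRE LacZ reporter stimulated by forskolin 10 µM; beta-galactosidase reporter signal reflecting CREB driven transcription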
# [6] = molecular target: Streptavidin (Streptomyces avidinii) (UniProt P22629); experiment: streptavidin binders on small-molecule microarray, primary screen, artefact control for SMM compound annotation, biophysical, 635/667 nm fluorescence (AID 1147); details: streptavidin binding, higher = more signal;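 note: signal reflects streptavidin binding to arrayed compounds as a control protein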
# [7] = small-molecule binders of probe aInhba, primary screen, biochemical, small-molecule microarray, 635/667 nm fluorescence (AID 1148); details: higher = more signal;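 note: score merges 667nm spot fluorescence with signal-to-noise for antibody binding to printed compounds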
# [8] = molecular target: Torsin-1A (Homo sapiens) (UniProt O14656); experiment: torsin A binders from cell lysate, primary screen, small-molecule microarray, wild-type, 635/667 nm (AID 1149); details: COS7 hTOR1A-WT lysate, 635 nm fluorescence, higher = more signal
# [9] = molecular target: Torsin-1A (Homo sapiens) (UniProt O14656); experiment: small-molecule binders of mutant TOR1A in lysate, primary screen, cell lysate, small-molecule microarray, COS7 lysate, 635/667 nm fluorescence (AID 1150); details: COS7 hTOR1A mutant lysate, 635 nm fluorescence, higher = more signal;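 note: score pools 667 nm emission and signal to noise measuring lysate protein binding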
# [10] = test system: Sonic hedgehog protein (Shh); experiment: small-molecule binders of Shh protein, primary screen, biochemical, small-molecule microarray, 635/667 nm fluorescence (AID 1151); details: small-molecule microarray binding, 635 nm fluorescence; higher = more signal;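 note: Shh protein binding to compounds spotted on small-molecule microarray slides; score combines spot fluorescence intensity with signal-to-noise across triplicate slides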
# [11] = E. coli DRC41 culture turbidity changes, primary screen, E. coli filamentation inducer project, strain DRC41, OD650, 48 h (AID 1152);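 note: E. coli MC1000 strain DRC41 lacking acrAB efflux pump and sulA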; details: E. coli DRC41 (acrAB sulA), higher = more signal, called active from +8 up or from −8 down
# [12] = small-molecule binders of probe aLefty1, primary screen, biochemical, small-molecule microarray, 635/667 nm fluorescence (AID 1153); details: higher = more signal;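 note: score merges spot fluorescence with signal-to-noise ratio from the scanned slide images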
# [13] = PSAC antagonists in infected red cells, primary screen, cell-based, P. falciparum Indochina, OD700, 1 h (AID 1154); details: P. falciparum Indochina infected RBC osmotic lysis, higher = more signal, called active from +8 up or from −8 down
# [14] = PSAC antagonists in infected red cells, primary screen, cell-based, P. falciparum Indochina, OD700, 2 h (AID 1155);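 note: lysis reports solute entry through the parasite surface anion channel PSAC; channel blockers reduce lysis of infected cells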; details: P. falciparum Indochina infected erythrocytes, osmotic lysis OD700; higher = more signal, called active from +8 up or from −8 down
# [15] = osmotic lysis modulators in infected erythrocytes, primary screen, PSAC antagonist project, cell-based, P. falciparum Indochina, OD700, 3 h (AID 1156); details: higher = more signal, called active from +8 up or from −8 down
# [16] = PSAC antagonists in infected red cells, primary screen, cell-based, P. falciparum Indochina, OD700, 18 h (AID 1157); details: P. falciparum Indochina infected erythrocytes, osmotic lysis OD700, 18 h; higher = more signal, called active from +8 up or from −8 down
# [17] = modulators of S6 phosphorylation in cells, primary screen, cell-based, A549, cytoblot, luminescence, serum-stimulated (AID 1158); details: A549 phospho-S6 cytoblot, 5 h, higher = more signal;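 note: serum-stimulated A549 lung adenocarcinoma cells; signal is phosphorylated S6 detected by cytoblot immunostaining with HRP secondary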
# [18] = molecular target: NADPH oxidase 2 (Homo sapiens) (UniProt P04839); experiment: NOX2-dependent H2O2 signal modulators, primary screen, NOX inhibitor project, cell-based, HEK293-NOX2, PMA-stimulated, Amplex Red fluorescence (AID 1159); details: 45 min, higher = more signal, called active from +8 up or from −8 down; note: test concentration not given here
# [19] = molecular target: NADPH oxidase 4 (Homo sapiens) (UniProt Q9NPH5); experiment: NOX4-dependent H2O2 signal modulators, primary screen, NOX inhibitor project, cell-based, HEK293-NOX4, tetracycline-induced, Amplex Red fluorescence (AID 1160); details: 45 min, higher = more signal, called active from +8 up or from −8 down
# [20] = molecular target: NADPH oxidase 5 (Homo sapiens) (UniProt Q96PH1); experiment: NOX5-dependent H2O2 signal modulators, primary screen, NOX inhibitor project, cell-based, HEK293-NOX5, Amplex Red fluorescence (AID 1161); details: HEK293-NOX5, ionomycin, 45 min, higher = more signal
# NADPH oxidase 5 (Homo sapiens), sequence (Q96PH1 whole entry, looked up): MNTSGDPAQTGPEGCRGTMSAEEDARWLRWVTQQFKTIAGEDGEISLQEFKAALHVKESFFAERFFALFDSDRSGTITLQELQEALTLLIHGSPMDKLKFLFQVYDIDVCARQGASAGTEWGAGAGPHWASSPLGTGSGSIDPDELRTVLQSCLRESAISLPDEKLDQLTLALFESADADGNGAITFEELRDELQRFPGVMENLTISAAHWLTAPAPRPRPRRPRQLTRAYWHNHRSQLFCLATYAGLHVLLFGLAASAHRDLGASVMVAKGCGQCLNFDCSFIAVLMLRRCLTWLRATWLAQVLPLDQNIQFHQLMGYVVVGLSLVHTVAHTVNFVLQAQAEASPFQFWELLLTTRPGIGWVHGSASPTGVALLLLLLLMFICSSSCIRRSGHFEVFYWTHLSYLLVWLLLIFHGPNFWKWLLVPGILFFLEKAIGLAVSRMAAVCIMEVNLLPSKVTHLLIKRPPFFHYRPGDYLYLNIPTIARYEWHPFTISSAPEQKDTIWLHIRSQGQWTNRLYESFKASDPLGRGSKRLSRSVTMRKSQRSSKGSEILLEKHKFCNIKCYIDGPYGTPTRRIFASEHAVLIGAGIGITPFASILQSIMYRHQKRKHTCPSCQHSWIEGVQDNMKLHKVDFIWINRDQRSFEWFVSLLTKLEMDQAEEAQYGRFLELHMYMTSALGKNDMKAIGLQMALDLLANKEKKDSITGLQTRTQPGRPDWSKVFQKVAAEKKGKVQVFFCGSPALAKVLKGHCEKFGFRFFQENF
# Torsin-1A (Homo sapiens), sequence (O14656 whole entry, looked up): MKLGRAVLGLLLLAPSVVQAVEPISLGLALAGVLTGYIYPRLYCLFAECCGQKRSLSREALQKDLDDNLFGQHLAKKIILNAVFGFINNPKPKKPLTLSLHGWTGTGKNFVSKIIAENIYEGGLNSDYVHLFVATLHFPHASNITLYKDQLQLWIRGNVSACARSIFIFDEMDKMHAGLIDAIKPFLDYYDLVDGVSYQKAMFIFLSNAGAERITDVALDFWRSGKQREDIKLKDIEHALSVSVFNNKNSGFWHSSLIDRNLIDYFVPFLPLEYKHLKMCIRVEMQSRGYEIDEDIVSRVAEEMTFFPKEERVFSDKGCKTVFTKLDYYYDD
# NADPH oxidase 2 (Homo sapiens), sequence (P04839 whole entry, looked up): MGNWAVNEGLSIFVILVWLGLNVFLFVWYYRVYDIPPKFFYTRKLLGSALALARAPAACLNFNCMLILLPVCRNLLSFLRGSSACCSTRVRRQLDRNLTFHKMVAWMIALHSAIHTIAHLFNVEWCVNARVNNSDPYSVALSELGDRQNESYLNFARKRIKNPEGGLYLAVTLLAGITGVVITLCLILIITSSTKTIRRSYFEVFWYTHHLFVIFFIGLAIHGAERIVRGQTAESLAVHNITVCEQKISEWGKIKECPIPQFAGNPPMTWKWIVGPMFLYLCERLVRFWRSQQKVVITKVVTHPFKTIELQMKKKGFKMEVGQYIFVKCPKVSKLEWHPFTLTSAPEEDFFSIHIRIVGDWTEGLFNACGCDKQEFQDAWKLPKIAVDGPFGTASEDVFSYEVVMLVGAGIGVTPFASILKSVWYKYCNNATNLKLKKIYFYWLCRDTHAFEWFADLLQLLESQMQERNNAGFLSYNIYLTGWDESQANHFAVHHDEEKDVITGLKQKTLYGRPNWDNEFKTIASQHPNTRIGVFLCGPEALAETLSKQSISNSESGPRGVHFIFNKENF
# Streptavidin (Streptomyces avidinii), sequence (P22629 whole entry, looked up): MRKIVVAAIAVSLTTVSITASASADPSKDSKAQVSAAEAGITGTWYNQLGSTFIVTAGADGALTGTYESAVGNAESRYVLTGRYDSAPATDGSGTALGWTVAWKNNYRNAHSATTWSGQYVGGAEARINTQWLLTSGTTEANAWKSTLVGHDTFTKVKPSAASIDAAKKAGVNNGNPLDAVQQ
# NADPH oxidase 4 (Homo sapiens), sequence (Q9NPH5 whole entry, looked up): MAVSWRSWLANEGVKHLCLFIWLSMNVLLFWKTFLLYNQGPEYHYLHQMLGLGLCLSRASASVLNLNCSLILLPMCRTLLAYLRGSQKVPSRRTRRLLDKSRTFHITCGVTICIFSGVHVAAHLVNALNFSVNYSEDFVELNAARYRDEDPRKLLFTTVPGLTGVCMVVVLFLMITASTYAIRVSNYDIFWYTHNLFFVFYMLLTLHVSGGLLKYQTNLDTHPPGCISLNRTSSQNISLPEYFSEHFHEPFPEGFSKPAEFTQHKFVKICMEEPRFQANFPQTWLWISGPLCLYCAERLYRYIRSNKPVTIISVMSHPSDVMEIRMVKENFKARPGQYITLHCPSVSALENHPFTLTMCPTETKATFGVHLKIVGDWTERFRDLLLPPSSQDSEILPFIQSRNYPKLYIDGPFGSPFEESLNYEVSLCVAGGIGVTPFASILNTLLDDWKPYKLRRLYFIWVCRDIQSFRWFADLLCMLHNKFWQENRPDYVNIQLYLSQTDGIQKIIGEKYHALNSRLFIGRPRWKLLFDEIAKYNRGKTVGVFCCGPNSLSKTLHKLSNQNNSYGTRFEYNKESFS
structure (smiles),measurement,setting,value
COC(=O)[C@H](Cc1ccccc1)N[C@@H](/C=C/C1CC1)[C@H](O)Cc1ccccc1,composite z-score,[1],1.2
same,z-score,[2],-0.389 (inactive)
same,z-score,[3],0.186 (inactive)
same,z-score,[4],1.31 (inactive)
same,z-score,[5],0.15 (inactive)
same,composite z-score,[6],0.648
same,composite z-score,[7],-0.231
same,composite z-score,[8],0.324
same,composite z-score,[9],0.341
same,composite z-score,[10],-0.21
same,z-score,[11],0.0327 (inactive)
same,composite z-score,[12],-0.239
same,z-score,[13],0.738 (inactive)
same,z-score,[14],0.229 (inactive)
same,z-score,[15],-0.592 (inactive)
same,z-score,[16],0.428 (inactive)
same,z-score,[17],-0.162
same,z-score,[18],0.42 (inactive)
same,z-score,[19],-0.135 (inactive)
same,z-score,[20],-1.41
C=CCN1C(=O)[C@]2(O[C@H](CCn3cc([C@H](O)c4ccccc4)nn3)[C@@H]([Si](C)(C)c3ccc(OC)cc3)[C@@H]2C)c2cc(N3CCC3=O)ccc21,composite z-score,[1],0.979
same,z-score,[2],-4.37 (inactive)
same,z-score,[3],-0.549 (inactive)
same,z-score,[4],2.37 (inactive)
same,z-score,[5],-0.229 (inactive)
same,composite z-score,[6],-0.0806
same,composite z-score,[7],0.481
same,composite z-score,[8],0.279
same,composite z-score,[9],0.398
same,composite z-score,[10],2.08
same,z-score,[11],0.894 (inactive)
same,composite z-score,[12],0.188
same,z-score,[13],3.76 (inactive)
same,z-score,[14],1.05 (inactive)
same,z-score,[15],2.62 (inactive)
same,z-score,[16],0.721 (inactive)
same,z-score,[17],2.02
same,z-score,[18],0.632 (inactive)
same,z-score,[19],-0.709 (inactive)
same,z-score,[20],-1.74
COCCOC(=O)N1C(=O)[C@@]2(c3cc(C#CC4(O)CCCCCC4)ccc31)[C@H](c1ccccc1OCCO)N1[C@H](c3ccccc3)[C@H](c3ccccc3)OC(=O)[C@H]1[C@@H]2C(=O)N1CCN(c2ncccn2)CC1,composite z-score,[1],0.839
same,z-score,[2],-1.86 (inactive)
same,z-score,[3],-0.354 (inactive)
same,z-score,[4],0.155 (inactive)
same,z-score,[5],0.411 (inactive)
same,composite z-score,[6],0.356
same,composite z-score,[7],0.153
same,composite z-score,[8],0.456
same,composite z-score,[9],0.699
same,composite z-score,[10],0.678
same,z-score,[11],0.888 (inactive)
same,composite z-score,[12],-0.0437
same,z-score,[13],1.67 (inactive)
same,z-score,[14],1.31 (inactive)
same,z-score,[15],0.824 (inactive)
same,z-score,[16],0.712 (inactive)
same,z-score,[17],-0.0324
same,z-score,[18],0.342 (inactive)
same,z-score,[19],0.386 (inactive)
same,z-score,[20],1.03
C[C@H]1NC(=O)[C@@]23C(=O)N[C@@H](Cc4ccccc4)C2[C@H](C)[C@@]2(C)O[C@H]2C3/C=C/C/C=C\CNC(=O)[C@@H]2CCCN2C1=O (stereo not given in full),composite z-score,[1],0.168
same,z-score,[2],-0.0568 (inactive)
same,z-score,[3],-0.545 (inactive)
same,z-score,[4],1.03 (inactive)
same,z-score,[5],0.647 (inactive)
same,composite z-score,[6],0.301
same,composite z-score,[7],-0.0589
same,composite z-score,[8],0.396
same,composite z-score,[9],-0.103
same,composite z-score,[10],1.73
same,z-score,[11],-0.0438 (inactive)
same,composite z-score,[12],-0.0046
same,z-score,[13],0.306 (inactive)
same,z-score,[14],0.189 (inactive)
same,z-score,[15],0.159 (inactive)
same,z-score,[16],0.108 (inactive)
same,z-score,[17],-0.199
same,z-score,[18],-0.0374 (inactive)
same,z-score,[19],1.41 (inactive)
same,z-score,[20],0.41
O=C1N[C@@H](Cc2ccccc2)C(=O)N2[C@@H]1C[C@@H](C(=O)O)[C@H]2c1cccc(OCCO)c1,composite z-score,[1],0.0465
same,z-score,[2],-0.333 (inactive)
same,z-score,[3],-0.965 (inactive)
same,z-score,[4],0.692 (inactive)
same,z-score,[5],0.321 (inactive)
same,composite z-score,[6],0.0555
same,composite z-score,[7],-0.128
same,composite z-score,[8],1.14
same,composite z-score,[9],0.719
same,composite z-score,[10],1.77
same,z-score,[11],0.931 (inactive)
same,composite z-score,[12],0.0903
same,z-score,[13],6.39 (inactive)
same,z-score,[14],1.12 (inactive)
same,z-score,[15],-2.03 (inactive)
same,z-score,[16],0.375 (inactive)
same,z-score,[17],1.17
same,z-score,[18],-2.21 (inactive)
same,z-score,[19],-2.89 (inactive)
same,z-score,[20],-0.102
C=CCC(OC(C)=O)[C@@H]1[C@@H](N(Cc2cccc3ccccc23)C(=O)c2ccc(-c3ccccc3)cc2)c2cc(OCCCO)ccc2N1C(=O)c1ccc2ccccc2c1 (stereo not given in full),composite z-score,[1],-0.0128
same,z-score,[2],0.107 (inactive)
same,z-score,[3],-0.815 (inactive)
same,z-score,[4],0.222 (inactive)
same,z-score,[5],0.0667 (inactive)
same,composite z-score,[6],0.486
same,composite z-score,[7],0.0816
same,composite z-score,[8],-0.219
same,composite z-score,[9],-0.0217
same,composite z-score,[10],0.711
same,z-score,[11],-0.495 (inactive)
same,composite z-score,[12],0.0153
same,z-score,[13],0.135 (inactive)
same,z-score,[14],0.396 (inactive)
same,z-score,[15],-0.182 (inactive)
same,z-score,[16],0.0644 (inactive)
same,z-score,[17],0.174
same,z-score,[18],-0.608 (inactive)
same,z-score,[19],0.624 (inactive)
same,z-score,[20],-0.535
Cc1ccc(S[C@]2(C(=O)O)CC(=O)N(C(C)C)[C@@H]2c2ccc(CO)cc2I)cc1,composite z-score,[1],-0.0822
same,z-score,[2],-2.86 (inactive)
same,z-score,[3],-0.29 (inactive)
same,z-score,[4],0.324 (inactive)
same,z-score,[5],0.289 (inactive)
same,composite z-score,[6],0.513
same,composite z-score,[7],0.516
same,composite z-score,[8],0.523
same,composite z-score,[9],0.202
same,composite z-score,[10],-0.189
same,z-score,[11],3.35 (inactive)
same,composite z-score,[12],0.775
same,z-score,[13],14.3 (active)
same,z-score,[14],1.02 (inactive)
same,z-score,[15],0.532 (inactive)
same,z-score,[16],-0.263 (inactive)
same,z-score,[17],2.24
same,z-score,[18],0.899 (inactive)
same,z-score,[19],-2.47 (inactive)
same,z-score,[20],0.852
C=CCOC(=O)[C@@H]1[C@H]2C(=O)O[C@H](c3ccccc3)[C@H](c3ccccc3)N2[C@H](c2ccc(OCCOC(=O)[C@@H]3C[C@@H]4C(=O)NCC(=O)N4[C@@H]3c3ccc(O)cc3)cc2)[C@@]12C(=O)Nc1ccc(I)cc12,composite z-score,[1],0.828
same,z-score,[2],0.489 (inactive)
same,z-score,[3],-0.725 (inactive)
same,z-score,[4],-0.13 (inactive)
same,z-score,[5],-0.974 (inactive)
same,composite z-score,[6],-0.259
same,composite z-score,[7],0.029
same,composite z-score,[8],0.877
same,composite z-score,[9],0.706
same,composite z-score,[10],1.53
same,z-score,[11],0.0692 (inactive)
same,composite z-score,[12],-0.404
same,z-score,[13],0.894 (inactive)
same,z-score,[14],0.553 (inactive)
same,z-score,[15],1.58 (inactive)
same,z-score,[16],0.398 (inactive)
same,z-score,[17],0.0971
same,z-score,[18],1.46 (inactive)
same,z-score,[19],0.978 (inactive)
same,z-score,[20],1.35
CCOC(=O)C1=CC[C@@H](c2ccccc2)N(S(=O)(=O)c2ccc(C)cc2)[C@H]1c1ccccc1C,composite z-score,[1],0.572
same,z-score,[2],-2.81 (inactive)
same,z-score,[3],-0.953 (inactive)
same,z-score,[4],0.0707 (inactive)
same,z-score,[5],0.285 (inactive)
same,composite z-score,[6],1.05
same,composite z-score,[7],-0.15
same,composite z-score,[8],0.339
same,composite z-score,[9],0.581
same,composite z-score,[10],-0.19
same,z-score,[11],-0.36 (inactive)
same,composite z-score,[12],0.589
same,z-score,[13],1.57 (inactive)
same,z-score,[14],0.678 (inactive)
same,z-score,[15],-0.569 (inactive)
same,z-score,[16],0.879 (inactive)
same,z-score,[17],-0.102
same,z-score,[18],0.515 (inactive)
same,z-score,[19],0.226 (inactive)
same,z-score,[20],0.963
